The values below come from PubChem BioAssay (EPA / NIEHS).

Calls of active or inactive are those of the source. Rule for the calls: active = hit-call score of the fitted dose curve at least 0.9, where 1 is the maximum; inconclusive = response in the unintended direction; inactive = score below 0.9.

The assay can be described thus: CPHEA_Stoker_NIS_Cytotoxicity: Cytotoxicity Assessment for CPHEA's Radioactive Iodide Uptake (RAIU) Assay for Sodium/Iodide Symporter (NIS) Inhibition, Stoker and Laws Labs (AID 2283897).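 For AC50: active means loss of ATP signal versus DMSO meaning cytotoxicity.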 The protocol: CPHEA_Stoker_NIS is a cell-based, single-readout assay that uses hNIS-HEK293T-EPA, a novel human kidney cell line expressing human NIS, with measurements taken at 2 hours after chemical dosing in a 96-well plate. This radioactive iodide uptake (RAIU) assay is used to identify inhibitors of NIS-mediated iodide uptake. A parallel cytoxicity assay (Cell Titer Glo, Promega) was also run in the same cell line.CPHEA_Stoker_NIS_Cytotoxicity is one of 2 assay components measured from the CPHEA_Stoker_NIS assay. It is designed to make measurements of atp content, a form of viability reporter, as detected with bioluminescence signals by Luciferase-coupled ATP quantitation technology.Data from the assay component CPHEA_Stoker_NIS_Cytotoxicity was analyzed at the endpoint, CPHEA_Stoker_NIS_Cytotoxicity, in the positive analysis fitting direction relative to DMSO as the negative control and baseline of activity. Using a type of viability reporter, measures of ATP content for loss-of-signal activity can be used to understand the viability. To generalize the intended target to other relatable targets, this assay endpoint is annotated to the cell cycle intended target family, where the subfamily is cytotoxicity.
hNIS-HEK293T-EPA cells were seeded with a MultiFlo FX dispenser (BioTek, Winooski, VT) into ScintiPlate-96 microplates (Perkin Elmer, Waltham, MA) at a density of 4.0x10^4 cells per well in 200uL growth media and incubated for 40 hours before experimentation. On day of the assay, carrier-free 125I (Perkin-Elmer, Waltham, MA; specific activity: 17.4Ci/mg) was diluted with Hanks' balanced salt solution (Sigma, St. Louis, MO) supplemented with 10mM HEPES (uptake buffer; pH 7.4) at 5uCi/mL (288pg 125I/mL uptake buffer; 2.30nM). The assay was initiated by washing cells twice with 200uL uptake buffer using a 96-well Tecan HydroSpeed plate washer (Tecan, Mannedorf, Switzerland). Uptake buffer (59.7uL) was then added back to each well. Chemical samples (350nL at 200X) were administered using the HDR tool as previously described to achieve a 1X chemical/0.5% final DMSO concentration with subsequent addition of 10uL of 125I dilution (final [125I]: 329pM; 2.88pg/well) for a final reaction volume of 70uL/well. Cells were incubated at room temperature for 2 hours and then washed twice with 200uL ice cold uptake buffer. All uptake buffer was aspirated from wells, plates were sealed, and read on a MicroBeta2 plate reader (Perkin Elmer, Waltham, MA) using a detection protocol to measure CPM corresponding to intracellular 125I concentration. Each chemical concentration (0.001, 0.01, 0.1, 1.0, 10, and 100uM) was assayed in triplicate with three independent biological replicate plates (3 sequential cell passages). Additionally, a concentration response of NaClO4 (0.001, 0.01, 0.1, 1.0, 10, and 100uM) served as a positive control inhibition curve on each RAIU assay plate. DMSO control wells were assayed on each plate as a measure of maximum iodide uptake for normalization and determination of intra- and inter-assay variation. (Toxicol In Vitro, 2017, 40:66-78).
For the compound `CCN(CC)C(=O)C(C)Oc1cccc2ccccc12` (configuration not stated), the result was inactive.

`OC(c1ccc(Cl)cc1)(c1ccc(Cl)cc1)C(Cl)(Cl)Cl`: the AC50 (in general, the concentration giving half of the maximal activity seen) was 50 µM (active).

Consider `CSC(=O)c1c(C(F)F)nc(C(F)(F)F)c(C(=O)SC)c1CC(C)C`, for which the outcome was inactive.

`COP(=S)(OC)Oc1ccc([N+](=O)[O-])c(C)c1`: the outcome was inactive.

Turning to `Cc1ccc(N=CN(C)C=Nc2ccc(C)cc2C)c(C)c1`, the outcome was inactive.

For `COc1ccc(-c2ccccc2)cc1NNC(=O)OC(C)C`, the result was inactive.

For the compound `CCNP(=S)(OC)O/C(C)=C/C(=O)OC(C)C` (configuration not stated), the outcome was inactive.

Take `CCOP(=S)(OCC)Oc1nc(Cl)n(C(C)C)n1`: the outcome was inactive.

As to `CO/N=C(/C1=NOCCO1)c1ccccc1Oc1ncnc(Oc2ccccc2Cl)c1F`, the AC50 is 10.9 µM (active).

Consider `CCCCOCN(C(=O)CCl)c1c(CC)cccc1CC`, for which the outcome was inactive.

Turning to `CCCCC(O)(Cn1cncn1)c1ccc(Cl)cc1Cl` (configuration not stated), the outcome was inactive.

Consider `C=C(C)CN(CC)c1c([N+](=O)[O-])cc(C(F)(F)F)cc1[N+](=O)[O-]`, for which the AC50 was 9.92 µM (active).

As for `CC(C)N1C(=O)N(c2ccccc2)CSC1=NC(C)(C)C`, the half-maximal activity concentration (AC50) was 40.8 µM (active).

Turning to `COP(=S)(OC)SCn1nnc2ccccc2c1=O`, the result was inactive.

Consider `O=C(Nc1ccccc1-c1ccc(Cl)cc1)c1cccnc1Cl`, for which the result was inactive.

With `CC1(C)C(C(=O)OC(C#N)c2cccc(Oc3ccccc3)c2)C1(C)C` (configuration not stated), the outcome was inactive.

On to `CC1(C)CON(Cc2ccccc2Cl)C1=O`, for which the outcome was inactive.

With `CC(C)Oc1cccc(NC(=O)c2ccccc2C(F)(F)F)c1`, the outcome was inactive.

Consider `Nc1c(Cl)c(Cl)nc(C(=O)O)c1Cl`, for which the result was inactive.

Regarding `CCCCC(C#N)(Cn1cncn1)c1ccc(Cl)cc1` (configuration not stated), the outcome was inactive.

For the compound `C=CCOC(=O)C(C)(C)OC(=O)c1cc(-n2c(=O)cc(C(F)(F)F)n(C)c2=O)ccc1Cl`, the result was inactive.

Turning to `CC1(C)C(C=C(Cl)Cl)C1C(=O)OC(C#N)c1cccc(Oc2ccccc2)c1` (configuration not stated), the outcome was inactive.

For `N#Cc1c[nH]cc1-c1cccc2c1OC(F)(F)O2`, the result was inactive.

With `O=C1C2CC=CCC2C(=O)N1SC(Cl)(Cl)Cl` (configuration not stated), the outcome was inactive.

For the compound `CCOC(=O)C(C)OC(=O)c1cc(Oc2ccc(C(F)(F)F)cc2Cl)ccc1[N+](=O)[O-]` (configuration not stated), the result was inactive.

Turning to `Clc1cccc(C(Cl)(Cl)Cl)n1`, the outcome was inactive.

For the compound `CCOc1cc(C(C)(C)C)ccc1C1COC(c2c(F)cccc2F)=N1` (configuration not stated), the outcome was inactive.

Regarding `CCOP(=O)(OCC)Oc1nc(Cl)c(Cl)cc1Cl`, the outcome was inactive.

As to `CCOc1nc(F)cc2nc(S(=O)(=O)Nc3c(Cl)cccc3Cl)nn12`, the outcome was inactive.

Take `COC(=O)c1c(C(F)F)nc(C(F)(F)F)c(C2=NCCS2)c1CC(C)C`: the outcome was inactive.

Turning to `CC(C)=CC1C(C(=O)OCc2coc(Cc3ccccc3)c2)C1(C)C` (configuration not stated), the outcome was inactive.

`CCN(CC)c1nc(C)cc(OP(=S)(OC)OC)n1`: the outcome was inactive.
